From PubChem
The list is not random: actives were taken first. Their share in the collection is about 10%.
G9a inh – inhibitors of human histone lysine methyltransferase G9a; AID 504332; actives 8.8% (n = 350,000); G9a H3K9 monomethylation, AlphaScreen, 2 h; Potency, µM (doses to about 102 µM), hits mostly inhibitors; note: nearly all actives have a fitted effect of over 75% in size
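G9a (20 nM) was preincubated 15 min with compound, then reacted 2 h at room temperature with 500 nM biotin-H3K9 peptide and 20 µM SAM. Monomethyl-H3K9 detected by AlphaScreen using anti-H3K9me1 antibody.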
VDR inh – inhibitors of human vitamin D receptor; P11473; VDR-SRC2-3 peptide fluorescence polarization, 2 h; Potency, µM, actives largely listed as inhibitors; actives 0.93% (n = 400,000)
Target sequence (P11473 whole entry, looked up): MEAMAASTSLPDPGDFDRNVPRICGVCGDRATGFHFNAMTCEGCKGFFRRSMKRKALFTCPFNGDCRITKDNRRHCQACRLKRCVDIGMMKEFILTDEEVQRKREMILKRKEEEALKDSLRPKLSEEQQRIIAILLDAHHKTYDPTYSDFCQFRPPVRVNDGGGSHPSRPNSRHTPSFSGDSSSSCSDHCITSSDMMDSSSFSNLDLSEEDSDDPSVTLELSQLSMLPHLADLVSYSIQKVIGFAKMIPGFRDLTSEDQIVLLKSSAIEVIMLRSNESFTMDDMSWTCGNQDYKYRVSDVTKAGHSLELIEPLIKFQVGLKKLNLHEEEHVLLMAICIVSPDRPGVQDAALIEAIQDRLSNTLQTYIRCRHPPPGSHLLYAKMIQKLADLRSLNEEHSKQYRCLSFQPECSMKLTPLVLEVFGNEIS
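Compounds are added to VDR with labelled SRC2-3 coactivator peptide and held 2 h at room temperature. Inhibition of the VDR–peptide interaction is then read as a change in fluorescence polarization.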
CCT modulator – cytosolic chaperonin activity modulation; purified chaperonin ATPase assay, HTRF ADP detection, 30 min; activity change, % (test concentration not listed), hits read low; actives 0.3% (n = 360,000); AID 651819; in the data active = activity change below about -30%
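TRiC (40 or 20 nM final, by batch activity) in 30 mM Tris pH 7.4, 100 mM KCl, 5 mM MgCl2, 1 mM DTT was treated with compound at 76 uM single dose, then 10 uM ATP, 30 min at 37 °C. ADP was read by HTRF Transcreener.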
Sfp PPTase inh – inhibitors of Bacillus subtilis Sfp phosphopantetheinyl transferase | Q9F4F7 | Biochemical Sfp PPTase activity, qHTS | Potency, µM, usual class: inhibitors | actives 3.5% (n = 310,000) | AID 1490;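 note: the enzyme is Sfp with the accession as filed and its product quenches rhodamine fluorescence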
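Sfp 15 nM + cpd, 15 min RT; start w/ rhodamine-CoA 5 uM, BHQ-2-YbbR 12.5 uM (final); 50 mM Hepes pH 7.6, 10 mM MgCl2, 0.01% NP-40, 0.01% BSA; read 525/598 nm at 0 and 30 min.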
PLK1 PBD block – blocks phosphopeptide binding to human PLK1 polo-box domain | P53350 | Plk1 PBD binding of FITC phosphopeptide, fluorescence polarization | actives 2.8% (n = 360,000) | Potency, µM, actives largely listed as inhibitors; note: series mostly up to about 57 µM; nearly all actives have a fitted effect of over 65% in size
MmCpn inh – inhibitors of Methanococcus maripaludis chaperonin TRiC (MmCpn). purified Mm-Cpn ATPase, ADP Transcreener TR-FRET. Potency, µM (highest dose often 76.9 µM), hits mostly inhibitors. actives 0.031% (n = 330,000). AID 504842; note: nearly all actives have a fitted effect of over 80% in size
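Eu-cryptate anti-ADP/ADP-d2 competition gives a ratio inversely related to ADP. Enzyme at 25 nM was pre-exposed to compound for 10 min, then given 10 uM ATP for 30 min, 37°C throughout.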
A number is an active result; i = inactive; ? = inconclusive; nt = no result given; ! = not confirmed by another sample; [ ] = remark or other dose. Unless noted, calls come from the whole dose curve; as a rule, active = well fitted curve in the direction sought with a large enough effect; inconclusive = small, poorly fitted or top-dose-only effect, or another doubt; inactive = no such curve, though single readings can be large; an effect the other way counts as inactive or inconclusive.

SMILES | G9a inh | VDR inh | CCT modulator | Sfp PPTase inh | PLK1 PBD block | MmCpn inh
COc1ccc(S(=O)(=O)N(n2c(C)nnc2-n2nc(C)cc2C)S(=O)(=O)c2ccc(OC)cc2)cc1 | 25.1µM | i | i | i | i | i
COc1ccc(/C=N\NC(=O)c2ccc(F)cc2)cc1COc1ccccc1C(N)=O | 35.5µM | i | i | i | i | i
COc1cccc(NC(=O)c2ccc3c(O)c(S(=O)(=O)c4ccccc4)c(=O)[nH]c3c2)c1 | i | ? | i | i | 23.8µM | i
CC(C)CNc1cc(NC2CCCCC2)c2c3c(onc13)-c1ccccc1C2=O | 10µM | ? | nt | nt | nt | nt
COc1cc(O)c2c(c1)oc(=O)c1c3cc(O)c(O)cc3oc21 | nt | ? | nt | 10µM | nt | nt
N[C@H](C(=O)O)C1C(C(=O)O)C1C(=O)O (some centres not stated) | i | i | nt | 50.1µM | nt | nt
COc1ccc(OC)c(C(c2nnnn2C2CCCC2)N2CCN(c3ccccc3)CC2)c1 (configuration not stated) | 31.6µM | i | i | i | i | i
CCOC(=O)c1c(NC(C)=O)c2c3c(sc2n1Cc1nc(-c2ccccc2C)oc1C)CCCC3 | i | i | nt | nt | nt | nt
COc1cccc(CNC(=O)CSc2n[nH]c(-c3ccccc3Cl)n2)c1 | i | i | nt | nt | nt | nt
CCOc1ccccc1NC(=O)C1=C(C)Nc2ncnn2C1c1ccc(C)o1 (configuration not stated) | i | i | nt | nt | nt | nt
CC(Nc1oc(-c2ccccc2)nc1-c1cccc2ccccc12)c1ccccc1 (configuration not stated) | nt | i | nt | i | nt | nt
CCCCc1ccc(-n2nc3cc(C)c(NC(=O)c4ccc(C#N)cc4F)cc3n2)cc1 | ? | i | nt | nt | nt | nt
CCN(CC)S(=O)(=O)c1cc([N+](=O)[O-])ccc1NNC(=O)Nc1ccccc1OC | 28.2µM | i | i | 50.1µM | i | i
NS(=O)(=O)c1ccc(NC(=O)CN2CCCc3ccccc32)cc1 | 28µM | i | i | i | i | i
COc1cccc(C(=O)N2c3nc(-c4ccco4)nn3C3(CCCCC3)[C@@H]3CCCC[C@@H]32)c1 | 17.8µM | i | nt | nt | nt | nt
CCOC(=O)c1ccc(NCCc2ccc(OC)c(OC)c2)c(N)c1 | 50µM | i | i | i | i | i
CCOC(=O)Cn1cc(/C=C/[N+](=O)[O-])c2ccccc21 | nt | ? | i | i | ? | i
CN(C)CCC(=O)c1ccc2c(c1)OCO2 | 1.8µM | 79µM | i | i | 19µM | i
COc1ccc(Cl)cc1NC(=O)c1c(C(=O)Nc2cccc(C)c2C)sc2nc(C)cc(=O)n12 | 11µM | i | nt | nt | nt | nt
CCOC(=O)c1oc2nc3c(cc2c1N)COC(C)(C)C3 | ? | i | i | i | i | i
CSCc1cccc(C(=O)OC(C)C(=O)Nc2c(C)n(C)n(-c3ccccc3)c2=O)c1 (configuration not stated) | 8.9µM | i | i | nt | i | i
CCCOC(=O)c1ccc(NC(=O)Cc2csc(C)n2)cc1 | i | i | nt | nt | nt | nt
O=C(CSc1nccn(-c2cccc(F)c2)c1=O)Nc1ccc(Cl)cc1F | i | 89.1µM | i | i | ? | i
CC1CCN(S(=O)(=O)c2ccc3nc(NCc4ccc(F)cc4)ccc3c2)CC1 | ? | i | nt | nt | nt | nt
COc1ccc2nc(SCC(=O)N3CC(=O)Nc4ccccc43)c(C#N)cc2c1 | i | i | i | i | i | i
SMILES | G9a inh | VDR inh | CCT modulator | Sfp PPTase inh | PLK1 PBD block | MmCpn inh
COc1ccc(N2CCN(C(=O)C(C)n3c(=O)cc(C(F)(F)F)c4c(C)nn(C)c43)CC2)cc1 (configuration not stated) | 10µM | i | nt | nt | nt | nt
O=C(c1cccc(Cl)c1)N1c2ncnn2C2(CCCCC2)[C@@H]2CCCC[C@@H]21 | i | i | nt | nt | nt | nt
CCS(=O)(=O)N1CCN(c2ccc(C(=O)NC34CC5CC(CC(C5)C3)C4)cc2[N+](=O)[O-])CC1 | i | i | i | i | i | i
O=C(COc1ccc(F)cc1)Nc1cc(Cl)ccc1-n1cncn1 | 56µM | i | i | nt | i | i
CC(Oc1ccccc1)C(=O)Nc1cccc(-c2nc3ccccc3[nH]2)c1 (configuration not stated) | 50.1µM | i | i | i | i | i
Cn1cnc2c(=O)oc3ccc(S(=O)(=O)N4CCN(c5cccc(C(F)(F)F)c5)CC4)cc3c21 | i | i | nt | nt | nt | nt
CN(C)c1ccc(C(c2nnnn2C(C)(C)C)N2CCN(C(=O)c3ccco3)CC2)cc1 (configuration not stated) | 10µM | 16µM | i | i | i | i
O=C1c2ccccc2C(=O)N1CCOc1cccc(Br)c1 | i | i | i | i | i | i
